From PubChem
Sampled rows, rich in hits. Any-hit rate of the full collection: about 1.8%.
TSHR antag: human thyrotropin receptor antagonism; P16473; TSHR-expressing cells, TSH-stimulated cAMP HTRF, 2 h; hits give low values; activity change, negative = inhibition, % at 11.5 µM; hit rate 0.2% among 330,000;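 active means activity change below a set negative limit, meaning inhibition stronger than a set level, cut at about -70% in these data; inconclusive means activity change between two set negative limits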; further: on the % scale 0 is the no-effect control and ±100 the full control effect
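TSHR-expressing cells, 200/well, pre-treated with compound, then stimulated with EC80 TSH (4nM final) for 2 hours at 37 deg C. cAMP measured by competitive HTRF: anti-cAMP cryptate antibody in lysis buffer plus cAMP-d2, read after 30 minutes at room temperature.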
GLP1R cytotox: cytotoxicity counter-screen for GLP-1 receptor inverse agonists | HEK293 cAMP-luciferase reporter cells, luminescence, 24 h | Potency, µM (titrated, usually from 38.3 µM), inactives show top-dose activity change, negative = inhibition, actives largely listed as inhibitors | hit rate 0.13% among 410,000 | AID 624418;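 further: loss of luciferase light is scored as toxicity; potency means the concentration at half of the fitted maximal effect; on the % scale 0 is the no-effect control and ±100 the full control effect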
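MLSMR compounds, 24 hr on cells at 37 deg C/5% CO2; luminescence after luciferase reagent (12 min RT). Inhibition counted as the undesired cytotoxic outcome.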
GLP-1R agonist: agonists of human GLP-1 receptor; P43220; HEK293 GLP-1R CRE-luciferase, luminescence, 4-6 h; cells express a hypersensitive GLP-1R form; Potency, µM (top dose mostly 45.6 µM), for inactives: at the top dose activation, actives largely listed as activators; hit rate 0.007% among 380,000; AID 624172; further: potency means the concentration at half of the fitted maximal effect; % of control where 0% means no effect
PTHR1 agonist: activates the human parathyroid hormone receptor PTHR1. Q03431. HEK293 GP2 PTHR1 cells, GloSensor cAMP luminescence, 1 h. Potency, µM (highest dose often 115 µM), without a hit: at the top dose activation, actives largely listed as activators. hit rate 0.075% among 410,000. AID 743266; further: potency means the concentration at half of the fitted maximal effect; nearly all actives have a fitted effect of over 55% in size
Target sequence (Q03431 whole entry, looked up): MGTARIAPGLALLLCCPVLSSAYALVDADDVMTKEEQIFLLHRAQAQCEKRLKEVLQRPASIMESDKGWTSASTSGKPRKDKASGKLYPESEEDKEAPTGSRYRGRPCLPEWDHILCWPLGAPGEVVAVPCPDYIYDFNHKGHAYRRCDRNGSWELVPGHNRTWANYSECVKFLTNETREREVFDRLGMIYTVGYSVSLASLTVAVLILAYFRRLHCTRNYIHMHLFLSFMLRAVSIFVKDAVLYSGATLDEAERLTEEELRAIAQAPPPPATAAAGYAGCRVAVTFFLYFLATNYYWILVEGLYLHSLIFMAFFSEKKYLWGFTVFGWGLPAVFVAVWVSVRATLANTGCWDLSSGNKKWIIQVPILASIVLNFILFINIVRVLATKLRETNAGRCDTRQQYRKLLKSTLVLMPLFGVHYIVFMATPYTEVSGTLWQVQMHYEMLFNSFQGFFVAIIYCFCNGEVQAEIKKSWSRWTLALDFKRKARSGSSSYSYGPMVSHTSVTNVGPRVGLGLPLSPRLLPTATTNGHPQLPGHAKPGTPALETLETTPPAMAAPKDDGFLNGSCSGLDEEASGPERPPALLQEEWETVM
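HEK-293-derived GP2 cells expressing PTHR1 and a GloSensor cAMP reporter, 3,000/well, plated overnight, given luciferin plus IBMX (each 0.5 mM as added) for 1 h at 37 °C, then compound for 1 h at 37 °C. Luminescence was read after 15 min at room temperature.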
GLP1R inv ag: inverse agonists of human GLP-1 receptor. P43220. HEK293 GLP-1R CRE-luciferase, luminescence, 24 h; GLP-1R form is constitutively active. Potency, µM (top dose mostly 38.3 µM), without a hit: at the highest dose activity change, negative = inhibition, usual class: inhibitors. hit rate 1.6% among 410,000; further: potency means the concentration at half of the fitted maximal effect; on the % scale 0 is the no-effect control and ±100 the full control effect; nearly all actives have a fitted effect of over 55% in size
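Assay principle: reduced luminescence from a cAMP-responsive reporter in HEK293 cells co-expressing a constitutively active GLP-1R. Conditions: 24 hr compound incubation, 37 deg C, 5% CO2.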
An asterisk follows results filed as active; [ ] = dose if it differs, or a comment. Unless noted, the call rests on the fitted dose curve; in most records, active means well fitted curve in the direction sought with a large enough effect; inconclusive means small, poorly fitted or top-dose-only effect, or another doubt; inactive means no such curve, though single readings can be large; an effect the other way counts as inactive or inconclusive.

For COc1ccc(C(=O)NOCc2ccccc2)cc1 the results were TSHR antag -0.1, GLP1R cytotox 2.0%, GLP-1R agonist -6.8%, PTHR1 agonist -9.3% and GLP1R inv ag 3.16µM*.
Screening CC1CCCCC1NC(=O)CO/N=C/c1ccccc1OC(F)F (centres undefined) returned TSHR antag 6.2, GLP1R cytotox -0.1%, GLP-1R agonist 25.4%, PTHR1 agonist -16.4% and GLP1R inv ag 10µM*.
`O=C(OCC(=O)N(CCc1ccccc1)Cc1ccccc1)c1ccccc1O` gave TSHR antag -7.4, GLP1R cytotox 16.1%, GLP-1R agonist -14.2%, PTHR1 agonist inactive and GLP1R inv ag 10µM*.
Screening COc1ccccc1CNC(=O)CCC1N=C2c3ccccc3N=C(SCC(=O)Nc3ccc(F)cc3)N2C1=O (centres undefined) returned GLP1R cytotox -11.8%, PTHR1 agonist 21.3% and GLP1R inv ag 0.3%.
Screening CCN1CCSc2ccc(C(=O)NCc3ccccc3Br)cc21 returned TSHR antag 5.9, GLP1R cytotox 7.1%, GLP-1R agonist 1.5%, PTHR1 agonist -31.7% and GLP1R inv ag 10µM*.
For CCC1=NN(C(=O)Cc2ccc([N+](=O)[O-])cc2)C(O)(C(F)(F)F)C1 (centres undefined) the results were TSHR antag 33.8, GLP1R cytotox -8.2%, GLP-1R agonist 2.5%, PTHR1 agonist inactive and GLP1R inv ag 6.1%.
`CCOc1ccc(NC(=O)c2ccc(F)c(S(=O)(=O)N(Cc3ccc(C(=O)OC)cc3)Cc3ccc(OC)c(OC)c3)c2)cc1` gave GLP1R cytotox -14.3%, PTHR1 agonist inactive and GLP1R inv ag -12.5%.
Screening CCc1ccc(NC(=O)c2ccc(F)c(S(=O)(=O)NCCc3ccc(OC)c(OC)c3)c2)cc1 returned GLP1R cytotox -20.0%, PTHR1 agonist -90.4% and GLP1R inv ag 10µM*.
For Cc1ccn2c(NC(C)(C)C)c(-c3cccs3)nc2c1 the results were TSHR antag 0.6, GLP1R cytotox inconclusive, GLP-1R agonist 3.1%, PTHR1 agonist -8.7% and GLP1R inv ag 10µM*.
Screening COc1ccc(C2c3ccc4ccccc4c3Oc3ncn(CCCN(C)C)c(=N)c32)cc1 (centres undefined) returned TSHR antag -0.9, GLP1R cytotox inconclusive, GLP-1R agonist 21.2%, PTHR1 agonist inactive and GLP1R inv ag 4.47µM*.
Screening COc1ccc(/C=N/Nc2ncnc3sc(C)c(C)c23)cc1 returned TSHR antag -16.8, GLP1R cytotox inconclusive, GLP-1R agonist 29.9%, PTHR1 agonist inactive and GLP1R inv ag 8.91µM*.
Screening Cc1ccc(-c2nc(C)c(CCNC(=O)C(=O)Nc3cc(C)ccc3C)s2)cc1 returned GLP1R cytotox -0.1%, GLP-1R agonist 2.4%, PTHR1 agonist inactive and GLP1R inv ag -2.4%.
`CCC(=O)N1CCc2cc(S(=O)(=O)NC(CC(C)C)C(=O)NCc3ccc(F)cc3)ccc21` (centres undefined) gave GLP1R cytotox 2.0%, PTHR1 agonist inactive and GLP1R inv ag -4.7%.
Cc1ccc(CSc2nc3ccccc3cc2C=O)cc1 was read as TSHR antag -21.1, GLP1R cytotox inconclusive, GLP-1R agonist 2.5%, PTHR1 agonist -14.5%[57.5 µM] and GLP1R inv ag 3.98µM*.
CCCN(Cc1nc(-c2ccc(Cl)cc2)no1)CC1CCCO1 (centres undefined) was read as TSHR antag -16.0, GLP1R cytotox 14.7%, GLP-1R agonist 3.4%, PTHR1 agonist -25.2% and GLP1R inv ag inconclusive.
`C[C@H](CN1c2ccccc2Sc2cccnc21)N(C)C` gave GLP-1R agonist 1.1%.
`CN1CCN(c2ccc(NC(=O)c3ccc(-c4ccc(Cl)cc4)o3)cc2)CC1` gave TSHR antag -15.3, GLP1R cytotox inconclusive, GLP-1R agonist 26.7%, PTHR1 agonist -15.1% and GLP1R inv ag 3.98µM*.
Screening NS(=O)(=O)c1ccc(NC(=O)Nc2ccc(S(N)(=O)=O)cc2)cc1 returned TSHR antag -2.3, GLP1R cytotox 12.2%, GLP-1R agonist 0.3%, PTHR1 agonist inconclusive and GLP1R inv ag -0.3%.
`CCOC(=O)c1ccc(NC(=S)N(CCCN2CCCC2)Cc2cccs2)cc1` gave TSHR antag -10.2, GLP1R cytotox inconclusive, GLP-1R agonist 4.7%, PTHR1 agonist -12.3% and GLP1R inv ag 2.82µM*.
For CCCOc1ccc(CNC(=O)c2ccc3c(c2)N(Cc2ccccc2)CCS3)cc1 the results were GLP1R cytotox 0.2%, PTHR1 agonist inactive and GLP1R inv ag inconclusive.
For Cn1cc(CN2CCC(CO)CC2)c(-c2ccc(Oc3ccccc3)cc2)n1 the results were TSHR antag -6.3, GLP1R cytotox -13.9%, GLP-1R agonist 3.2%, PTHR1 agonist inactive and GLP1R inv ag 10µM*.
For Cc1cc(C)n2nc(N)c(N=Nc3ccccc3)c2n1 the results were TSHR antag -11.5, GLP1R cytotox 10µM*, GLP-1R agonist 16.3%, PTHR1 agonist -3.2% and GLP1R inv ag -6.6%.
For Cc1cc(C)cc(NC(=O)C(OC(=O)c2cccs2)c2ccccc2)c1 (centres undefined) the results were TSHR antag 4.8, GLP1R cytotox 3.2%, GLP-1R agonist 7.7%, PTHR1 agonist -0.2% and GLP1R inv ag 10µM*.
For CCN(CC)S(=O)(=O)c1ccc2c(c1)N(CC(=O)NCCc1ccccc1)C(=O)CO2 the results were GLP1R cytotox 4.6%, PTHR1 agonist -1.5% and GLP1R inv ag 6.3%.
O=C1Nc2cc(C(=O)NCCCN3CCCC3)ccc2S/C1=C\c1ccccc1 was read as TSHR antag -1.9, GLP1R cytotox -5.0%, GLP-1R agonist 19.4%, PTHR1 agonist inactive and GLP1R inv ag 10µM*.
CCCSc1cc(N2CCN(C)CC2)nc(-c2ccc(OC)cc2)n1 was read as TSHR antag -1.2, GLP1R cytotox -0.9%, GLP-1R agonist 2.5%, PTHR1 agonist inconclusive and GLP1R inv ag 8.91µM*.
`Cc1nc2ccn(Cc3ccco3)c(=O)c2cc1C(=O)Nc1ccc(F)cc1` gave GLP1R cytotox -10.2%, PTHR1 agonist -20.5% and GLP1R inv ag inconclusive.
`Cc1ccc(S(=O)(=O)N(CC(O)Cn2c3ccccc3c3ccccc32)c2cccc(C(=O)N(C)C)c2)cc1` (centres undefined) gave GLP1R cytotox -16.8%, GLP-1R agonist -4.2%, PTHR1 agonist inactive and GLP1R inv ag inconclusive.
Screening Cc1nn(-c2ccccc2)c(OC(=O)C(C)(C)C)c1Sc1ccccc1 returned GLP1R cytotox -6.5%, PTHR1 agonist -40.2% and GLP1R inv ag -21.4%.
Screening CCN(Cc1nc(-c2ccc(Cl)cc2)no1)CC1CCCO1 (centres undefined) returned TSHR antag -30.0, GLP1R cytotox 21.3%, GLP-1R agonist 4.5%, PTHR1 agonist -20.0% and GLP1R inv ag 1.26µM*.
CCCCNC(=O)C1(C)CCCCN1Cc1ccccc1-c1ccccc1 (centres undefined) was read as GLP1R cytotox -6.9%, GLP-1R agonist -5.0%, PTHR1 agonist -15.2% and GLP1R inv ag 2.51µM*.
